Only some compounds are listed: those with a hit (about 1.7% of all), similar ones and a draw of the others.
PfHsp40 rescue: restores yeast growth despite PfHsp40 toxicity; AID 504582; S. cerevisiae expressing PfHsp40, growth rescue, ATP luminescence; actives 0.68% (n = 340,000); growth rescue, % at 12.5 µM; in the data active = growth rescue above about 28%, passing the limit was not always enough;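 note: yeast W303a lacking pdr1 and pdr3 grown in galactose medium; growth measured after three days at 30 °C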
CCHF vOTU inh-1: CCHFV vOTU protease inhibition; Pep-AMC fluorescence; inhibition, % at 11.5 µM; actives 0.55% (n = 370,000); AID 651958
Mtb hypoxia rep: Mtb hypoxia fluorescent reporter inhibition; M. tuberculosis hypoxia-regulated fluorescent reporter, fluorescence; actives 0.1% (n = 300,000); fluorescence inhibition, % (test concentration not listed); in the data active = fluorescence inhibition mostly above about 23%, no sharp cut-off; inactive = mostly below about 17%
RN4220 kill: S. aureus RN4220 growth inhibition; OD600, 16 h; inhibition, % (concentration not given with the values); actives 0.33% (n = 330,000); in the data active = inhibition above about 85%
ugtP null kill: kills S. aureus RN4220 lacking UgtP. S. aureus RN4220 ugtP deletion, OD600 growth, 16 h. growth inhibition, % (no concentration beside the values). actives 0.54% (n = 330,000). AID 1259309; in the data active = growth inhibition above about 68%
Vc quorum ag: inducers of Vibrio cholerae quorum light production without autoinducers; V. cholerae BH1578 lux reporter, luminescence, 6 h; activation, % at 18.7 µM; actives 0.16% (n = 350,000); AID 588436; in the data active = activation mostly above about 9.7%, no sharp cut-off
CCHF vOTU inh-2: CCHFV vOTU protease inhibition, confirmation. shares compounds with CCHF vOTU inh-1. Recombinant CCHFV vOTU, Pep-AMC fluorescence. inhibition, % at 11.5 µM. actives 17% (n = 1,900)
Numbers stand for hits; n = inactive; x = not tested or not shown. Cut-off read from the data, not from the text of the source, unless noted: active = inhibition above about 30%; inactive = the rest.

SMILES	PfHsp40 rescue	CCHF vOTU inh-1	Mtb hypoxia rep	RN4220 kill	ugtP null kill	Vc quorum ag	CCHF vOTU inh-2
O=C(O)COc1ccccc1C=NNc1ccc([N+](=O)[O-])cc1S(=O)(=O)Nc1ccc(Cl)cc1	n	n	n	n	n	n	x
COc1ccc2c(n1)Sc1nc3ccccc3nc1N2	336	59	n	n	n	n	n
CCC1(C)NC(=O)N(N=Cc2ccc(C)s2)C1=O (stereo not given)	x	x	n	n	n	x	x
Cc1cccc(NC2=C(NC(=O)c3ccccc3)C(=O)c3ccccc3C2=O)c1	n	68	x	x	x	n	37
COC(=O)c1cn(CCOc2ccc(C)cc2)c2ccccc12	n	n	n	n	n	n	x
COC(=O)c1cccc(C23CC4(C2)C(CN(C)C4c2ccccc2)C3c2ccccc2)c1 (stereo not given)	x	x	n	n	n	x	x
O=C(CSc1nnnn1C1CC1)N1CCN(c2ccccc2F)CC1	n	33.0	n	n	n	n	n
O=C(CSc1nc(=O)n(CCN2CCOCC2)c2c1CCCC2)Nc1ccccc1Cl	x	n	x	x	x	n	x
Cc1ccc(S(=O)(=O)Nc2ccccc2-c2ccccc2NS(=O)(=O)c2ccc(C)cc2)cc1	n	30	x	n	n	n	n
CNc1oc(-c2ccccc2)nc1S(=O)(=O)c1ccc(C)cc1	n	30	n	n	n	n	n
O=C1CN(C(=O)COC(=O)c2ccc(Cl)cc2)c2ccccc2N1	n	n	n	n	n	n	x
COc1ccc(C(=O)/C=C/c2ccc(OCc3ccccc3)cc2)cc1CSCC(=O)O	n	36.2	n	n	n	n	n
CCOC(=O)C1(CCc2ccccc2)CCN(C(=O)c2occc2C)CC1	n	32.2	n	n	n	n	n
COC(=O)C1=C(C)N(Cc2cccc(C(F)(F)F)c2)C(=NCc2ccc(C(F)(F)F)cc2)NC1c1cccc(F)c1 (stereo not given)	x	38	x	x	x	x	n
Cc1cc(C)n2nc(C(=O)NCc3ccccc3)cc2n1	n	n	n	n	n	n	x
CC(C)C[C@@H](CO)N(Cc1ccccc1)S(=O)(=O)N(Cc1ccccc1)[C@H](CO)CC(C)C	n	x	x	x	x	n	x
CC(CCc1ccccc1)NC(=O)c1ccc(NC(=O)c2ccccc2)cc1 (stereo not given)	n	32.1	n	n	n	n	n
Cc1cc(=O)n(C)c2ccccc12	n	n	n	n	n	n	x
COc1ccc(NC(=O)[C@@H]2CCCN2C(=O)[C@@H]2Cc3ccccc3CN2C(=O)OC(C)(C)C)cc1	n	34.8	n	n	n	n	n
Cc1ccsc1C=NNC(=O)c1n[nH]c2c1CCC2	x	x	n	n	n	x	x
Nc1cnn(Cc2ccccc2F)c1	n	34	n	n	n	n	n
CSc1ccc(C=NNC(=O)CNc2cccc3ccccc23)cc1	x	x	n	n	n	x	x
Cc1ccccc1OCC(=O)OCC(=O)N1CCc2ccccc21	n	n	n	n	n	n	x
Cc1no[n+]([O-])c1COc1cccc(/C=N/Nc2nncn2N)c1	n	109	x	x	x	n	n
CC1(Cc2ccc(C(F)(F)F)o2)C(=O)Nc2ccc(-c3cccc(C(F)(F)F)c3)cc21 (stereo not given)	x	35.8	x	x	x	n	n
SMILES	PfHsp40 rescue	CCHF vOTU inh-1	Mtb hypoxia rep	RN4220 kill	ugtP null kill	Vc quorum ag	CCHF vOTU inh-2
Oc1ccc(NCc2cccs2)cc1	n	88	n	n	n	n	n
CCCCCCCCN1C(=O)[C@@H](CC(=O)NCc2ccc(C)o2)C[C@@]2(C(=O)OC)C1=C[C@H](C1CCCC1)O[C@@H]2C	x	30.1	x	x	x	x	n
O=c1[nH]c(C2CCCN(S(=O)(=O)Cc3ccccc3)C2)nc2c1nnn2Cc1cccc(Cl)c1 (stereo not given)	n	30	n	n	n	n	n
S=C(NCCc1ccc(Cl)cc1)NC1CCCC1	n	n	n	n	n	n	x
COc1ccc(CC2c3cc(O)c(OC)cc3CC[N+]2(C)[O-])cc1O (stereo not given)	x	x	n	n	n	x	x
C[n+]1cccc2c(Br)ccc([O-])c21	n	103	n	n	n	n	42
COc1ccc(CC(=O)Nc2cc(Cl)ccc2C(=O)O)cc1	n	n	x	x	x	n	x
Cc1cc(C)c(C=Nn2c(C)cc(C)c(C#N)c2=O)c(C)c1	x	x	n	n	n	x	x
COc1cc(/C=N/Nc2nncn2/N=C/c2ccc(O)c(OC)c2)ccc1O	n	100.3	x	x	x	n	n
